{"source": "ChEMBL document CHEMBL3988442", "about": "“University of Dundee, Small-Polar-MMV Screening Library” (2021)", "note": "Screen size: about 48,000 compounds; about 13,000 (27%) showed an effect of 50% or more. Some of the results follow."}
{"tested_on": "Wolbachia pipientis", "assay": "Anti-Wolbachia Cell-Based Screen", "assay_type": "functional", "design": "scale not given: in the data most compounds retested in dose-response had high values", "settings": "5 µM", "units": {"Percent Effect": "%"}}
{"smiles": "COc1ccc(CNC(=O)c2ccc(=O)n(C)c2)cc1C", "Percent Effect": -12.06}
{"smiles": "Cc1nc2ccc(S(=O)(=O)Nc3c(C)nn(CC(=O)O)c3C)cc2s1", "Percent Effect": 96.05}
{"smiles": "CN1CCN(Cc2ccccc2CNC(=O)c2cc(Cl)ccc2F)CC1", "Percent Effect": -3.272}
{"smiles": "O=C1CCC2(CCCN(c3ncc(Cl)cc3F)C2)CN1CC1CC1", "note": "(stereo not given)", "Percent Effect": -9.557}
{"smiles": "CCc1nc(CCNC(=O)C2CCOC2)sc1C", "note": "(stereo not given)", "Percent Effect": -3.855}
{"smiles": "CCS(=O)(=O)N1C[C@H]2CN(Cc3cccc(C)c3)C(=O)[C@H]2C1", "Percent Effect": 103}
{"smiles": "O=C(C1CC(=O)N(C2CC2)C1)N1CCC(Oc2ccccc2Cl)CC1", "note": "(stereo not given)", "Percent Effect": 2.803}
{"smiles": "O=C(C1CN(Cc2ccoc2)CC12CCOCC2)N1CCCC1", "note": "(stereo not given)", "Percent Effect": -22.56}
{"smiles": "Cc1cccc(NC2CCN(C(=O)Nc3ccccn3)CC2)n1", "Percent Effect": 83.84}
{"smiles": "CCOCCNc1nc(-c2ccncc2)nc2c1CCNCC2", "Percent Effect": 0.459}
{"smiles": "O=C(NC1CC1)C1CNCCN1C(=O)CCc1ccc2c(c1)OCO2", "note": "(stereo not given)", "Percent Effect": 13.7}
{"smiles": "CN(c1nc(Cn2cc(Br)ccc2=O)cs1)C1CC1", "Percent Effect": -13.88}
{"smiles": "O=C(C1CCCO1)N1CCCn2c(nnc2Cn2cccc2)C1", "note": "(stereo not given)", "Percent Effect": -19.79}
{"smiles": "CC(C)N(C)[C@@H]1CCN(C(=O)[C@H]2CCCO2)[C@H]1Cc1cnn(C)c1", "Percent Effect": -7.042}
{"smiles": "CCS(=O)(=O)N1CCC2(CC1)CC(Oc1ccccn1)CO2.O=C(O)C(F)(F)F", "note": "(stereo not given)", "Percent Effect": 11.25}
{"smiles": "CCNC(=O)NC(=O)CNC(C)(C)c1ccc2c(c1)OCCO2", "Percent Effect": 126.2}
{"smiles": "CC(C)C(=O)N1CCN(C(=O)c2cc(Cl)no2)[C@H]2CS(=O)(=O)C[C@H]21", "Percent Effect": -5.437}
{"smiles": "CC(C)(C)c1ccn(C2(C(=O)O)CCN(c3nccc(N)n3)CC2)n1", "Percent Effect": -5.25}
{"smiles": "Cc1cc(NC(=O)CN2CCC(N3CCNC3=O)CC2)on1", "Percent Effect": 131.4}
{"smiles": "O=C(c1ncc[nH]1)N1CCC(n2cc(-c3ccccn3)nn2)CC1", "Percent Effect": -4.702}
{"smiles": "Cc1cc(-c2ccc(C(=O)O)cc2)nc(C2CCCN(C(C)C)C2)n1", "note": "(stereo not given)", "Percent Effect": 2.794}
{"smiles": "CCCn1[nH]cc/c1=N\\C(=O)CN1CCOC(Cn2cc(C)cn2)C1", "note": "(stereo not given)", "Percent Effect": 12.63}
{"smiles": "Cc1ncsc1CNc1ccn(Cc2ccccc2)n1", "Percent Effect": -3.966}
{"smiles": "CN(C)C(=O)N1C[C@@H]2CC[C@H](C1)N(Cc1nnc(C3CC3)o1)C2", "Percent Effect": 98.65}
{"smiles": "Cc1cnn(CCNCc2nc(Cc3ccccc3)no2)c1", "Percent Effect": -7.265}
{"smiles": "CC(=O)N1CCC(c2nc3ccc(NC4CCC4)cn3n2)CC1.O=C(O)C(F)(F)F", "Percent Effect": 124.1}
{"smiles": "O=C(NCc1cc2n(n1)CCCN(Cc1ccc(CO)o1)C2)C1CCC1", "Percent Effect": -16.23}
{"smiles": "CN1C(=O)C(c2cccnc2)CC12CCN(CCO)CC2", "note": "(stereo not given)", "Percent Effect": 110.9}
{"smiles": "N#Cc1cc(NC(=O)C2CC=CC2)ccc1N1CCC(O)CC1", "Percent Effect": -4.254}
{"smiles": "CCN(CC)C(=O)Nc1cc2c(cc1SC)OCCO2", "Percent Effect": 7.32}
{"smiles": "Cn1ncc(N2CCC(CNC3CC(C)(C)CC(C)(C)C3)C2)cc1=O", "note": "(stereo not given)", "Percent Effect": 8.981}
{"smiles": "CN1CCC(N2CCOC[C@H](OCC(=O)N(C)C)C2)CC1", "Percent Effect": -7.154}
{"smiles": "Cn1cccc1C(=O)N1CCC(O)(CN2CCc3ccccc3C2)C1", "note": "(stereo not given)", "Percent Effect": 119.3}
{"smiles": "Cc1cc(NC(=O)NCC(O)c2ccc(Cl)cc2Cl)n(C)n1", "note": "(stereo not given)", "Percent Effect": 1.838}
{"smiles": "Cc1ccc(CN2C[C@H]3C[C@H](C(=O)NCc4cccnc4)[C@@H](C2)O3)cc1", "Percent Effect": 0.7721}
{"smiles": "COc1ccc(C(=O)Nc2ccccc2C(C)C)c(OC)n1", "Percent Effect": 169}
{"smiles": "CCn1ccnc1CN1CCN(CCC(=O)NC(C)(C)C)CC1C", "note": "(stereo not given)", "Percent Effect": -7.568}
{"smiles": "Cn1c(C(F)(F)F)nn(CCNC(=O)Nc2ccccc2Cl)c1=O", "Percent Effect": -9.892}
{"smiles": "O=C1O[C@@H]2CN(Cc3cc4ccccc4s3)C[C@@H]2N1Cc1ccccn1", "Percent Effect": 7.899}
{"smiles": "CC(=O)N1N=C(c2ccco2)OC1C(=O)NCCc1ccc(O)cc1", "note": "(stereo not given)", "Percent Effect": 112.2}
{"smiles": "Cn1cc(C(=O)N2CCCC(Cc3cnccn3)C2)cn1", "note": "(stereo not given)", "Percent Effect": 110.5}
{"smiles": "COCCNS(=O)(=O)c1cccc2c1CN(C(=O)c1ccoc1)CC2", "Percent Effect": -4.296}
{"smiles": "Cc1noc(C2CCN(C(=O)c3c(C)noc3C)CC2)n1", "Percent Effect": -1.195}
{"smiles": "c1ccc(Oc2nccc3occc23)c(CN2CCCCC2)c1", "Percent Effect": -8.744}
{"smiles": "CC(SCc1ccc(Br)c2cccnc12)C(N)=O", "note": "(stereo not given)", "Percent Effect": -7.187}
{"smiles": "O=C(CN1CCCC1Cn1cccn1)NCCOc1cccc(F)c1", "note": "(stereo not given)", "Percent Effect": 99.45}
{"smiles": "CC(C)CC(=O)N1CCC(Nc2nc(O)cc(-c3ccsc3)n2)CC1", "Percent Effect": 93.38}
{"smiles": "Cc1noc(C)c1C(=O)N1CCCC(c2nccn2Cc2cscn2)C1", "note": "(stereo not given)", "Percent Effect": -18.15}
{"smiles": "CC(C)Oc1ccc(CN2CCN3CCN(C)CC3C2)cc1CO", "note": "(stereo not given)", "Percent Effect": 9.29}
{"smiles": "O=C(CCNC(=O)C1=Cc2ccccc2OC1)Nc1cccnc1", "Percent Effect": -5.743}
{"smiles": "Cc1ccc(C(C(=O)O)N(C)CCN2CCOCC2)c(F)c1", "note": "(stereo not given)", "Percent Effect": -0.2175}
{"smiles": "O=C(NCc1ccco1)Nc1ccc2nc(N3CCOCC3)oc2c1", "Percent Effect": -0.2531}
{"smiles": "CC(NC(=O)N1CCCN(Cc2cccs2)CC1)c1cccnc1", "note": "(stereo not given)", "Percent Effect": -8.61}
{"smiles": "CCn1ccnc1CN1CCCC(N(C)CCc2ccccc2)C1", "note": "(stereo not given)", "Percent Effect": 3.806}
{"smiles": "Cc1nc(CCN2CCCCC2)n(-c2ccc(F)cc2)n1", "Percent Effect": -12.73}
{"smiles": "Cc1ncsc1CN1CCn2c(COc3cccnc3)cnc2C1C.O=C(O)C(F)(F)F.O=C(O)C(F)(F)F", "note": "(stereo not given)", "Percent Effect": -6.197}
{"smiles": "O=C1CCC2(CCOC2)CN1Cc1ccc2nsnc2c1", "note": "(stereo not given)", "Percent Effect": -12.42}
{"smiles": "CC(C)COCC(NC(=O)Cc1ccn[nH]1)c1ccco1", "note": "(stereo not given)", "Percent Effect": -5.318}
{"smiles": "CC(C)N(C)S(=O)(=O)N1CCCC1CC(=O)c1cccs1", "note": "(stereo not given)", "Percent Effect": 9.795}
{"smiles": "O=C(c1ccc2nccn2c1)N1CCC(CCn2cccn2)CC1", "Percent Effect": -0.54}
